Data on 51 compounds can be found in ChEMBL document CHEMBL4513216, “Probing the Open Global Health Chemical Diversity Library for Multistage-Active Starting Points for Next-Generation Antimalarials” (ACS Infect Dis, 2020).

The whole screen tested about 68,000 compounds, of which about 2,700 (4%) showed an effect of 50% or more. This is one part of a sample in which strong results are shown more often than they occur.

This test has as its system Plasmodium berghei. The test can be described thus: Screen against P. berghei liver stage (PbLuc), transformed with Luciferase, at 2uM. It counts as functional, HepG2. The note with it: tested at 2 uM.
Regarding `Cc1ccc(NC2CCN(C(=O)c3sccc3C3CC3)CC2)nn1`, the INHIBITION is given as 3.38%. Then `O=C(c1ccc(NC2CC2)nc1)N1CCCC(n2ccnc2)C1` (stereo unspecified), with -5.3%; and `O=C1CC2(CCN(c3nncs3)C2)CN1c1ccc2c(c1)OCCO2` (stereo unspecified), with 58.16%; and `COCCN(Cc1nc2c(cnn2C)c(=O)[nH]1)Cc1ccco1`, with -16.42%. With `Cc1nc(CCNC(=O)NC2CCN(c3ncccn3)CC2)cs1`, the INHIBITION is recorded as -17.45%. Then `COc1cccc(-n2c(C)cc(C(=O)NC(C)(C)C(N)=O)c2C)c1`, with 50.05%; and `O=C(NCCn1ccnc1)N1CCN(Cc2ccsc2)CC1`, with -1.3%. Take `CC(C)NC(=O)N1Cc2nccn2CC(COc2cccnc2)C1` (stereo unspecified): the INHIBITION is listed as 27.08%.

As to `CC(C)(C)C1CCC(O)(CNC(=O)CCS(C)(=O)=O)CC1` (stereo unspecified), the INHIBITION is on record as -16.28%. For `CCOCCCC(=O)Nc1ccc(OCc2noc(C3CC3)n2)cc1` the value was 18.09%; for `CCOC(=O)N1CCN(c2nc(NC3CC3)c3ccccc3n2)CC1`, 27.85%; for `CC(C)NC(=O)N1CCOC2(CCCN(c3cccc(C#N)c3)C2)C1` (stereo unspecified), 24.82%. Consider `COCCN1CCC2(CC1)CN(C(=O)c1ccco1)CCO2`, for which the INHIBITION was 45.22%. For `Cc1nc2ccc(-n3ncnc3[C@@H]3CCCN3S(C)(=O)=O)cc2s1` the value was -35.1%; for `O=C(Nc1ccc2c(c1)OCO2)N1CCN(CCn2cccn2)CC1`, 43.57%. As for `CN(C)C(=O)C1CCC2(CCNCC2)C1` (stereo unspecified), the INHIBITION is 26.55%. As for `Cn1cc(N2CC3(CCN(Cc4ccccc4)CC3)OCC2=O)cn1`, the INHIBITION was 33.97%. For `Cc1noc(C)c1S(=O)(=O)NC(=O)COc1ccc2c(c1)CCC2` the value was 56.78%. Then `COCCN1CCN(C(=O)c2ccc(C)cc2F)[C@H]2CS(=O)(=O)C[C@H]21`, with 32.26%. `NC(=O)CN1CCCC1c1ccccc1Br` (stereo unspecified): the INHIBITION worked out at -43.18%. `CN(C)C(=O)NC1COC2(CCN(Cc3ccc(N(C)C)cc3)CC2)C1` (stereo unspecified): the INHIBITION amounted to 53.98%. `CC(C)CN(C)Cc1c[nH]nc1-c1ccc(F)cc1F`: the INHIBITION is -22.69%. For `Cc1n[nH]c(C)c1CNC(=O)N(Cc1ccccc1)CC(C)(C)O`, the INHIBITION is reported as -16.94%. Then `CCOc1ccc2[nH]c(=O)c(CN3CCCC3c3ccccn3)cc2c1` (stereo unspecified), with -97.01%; and `COCCC(=O)N1CCC(NC(=O)c2cscc2C)CC1`, with 16.72%. For `CC(CO)NC(=O)Nc1ccc(COC2CCCC2)cc1` (stereo unspecified) the value was 31.97%. Then `Fc1ccc(OCCCN2CCOC(Cn3cncn3)C2)cc1` (stereo unspecified), with -20.71%; and `CC(=O)NCCCSC1CCN(c2ccccc2Cl)C1=O` (stereo unspecified), with 68.61%.

On to `O=C(c1ccc2c(c1)OCCO2)N1CCCC(n2ccnc2)C1` (stereo unspecified), for which the INHIBITION was 78.98%. For `COc1ccc(-c2csc(-c3cccc(C(=O)O)c3)n2)cc1OC` the value was -60.47%; for `CCn1nc(C)c2ncnc(N(C)C)c21`, -47.86%; for `O=C(c1c(F)cc(Br)cc1F)N1CCc2cnccc21`, -62.99%. Turning to `COCC(=O)N1C[C@H]2CCCC(OCc3cccnc3)[C@H]2C1` (stereo partly specified), the INHIBITION is listed as -34.83%.

Consider `CN(Cc1cccnc1)C[C@H]1OC[C@@H]2CCN(C(=O)C3CC3)C[C@@H]21`, for which the INHIBITION was 8.62%. For `CC(C)(C)c1n[nH]c(C2CN(C(=O)CCc3ccco3)CCO2)n1` (stereo unspecified) the value was 0.74%. Then `Cc1ccnc(C2(C)CCCN2S(=O)(=O)c2c(C)noc2C)n1` (stereo unspecified), with 15.61%; and `O=C1CO[C@@H]2CN(C3CCOCC3)C[C@H]2N1Cc1cccc(F)c1`, with 2.98%; and `C[C@H]1C[C@H]2CN(S(=O)(=O)c3ccc(F)cc3)CC[C@H]2O1`, with 47.42%.

For the compound `O=C(NC1CCC1)C1CCC2(CN(C(=O)c3ccno3)C2)O1` (stereo unspecified), the INHIBITION came out at 57.85%. Regarding `COCc1noc(CCNC(=O)c2ccc(C3CCCO3)s2)n1` (stereo unspecified), the INHIBITION worked out at -31.23%.

`CCn1c(N)nc2cc(C(=O)N3CCCN(C)CC3)cnc21`: the INHIBITION was found to be 63.1%. As for `COc1cccc2c1OCC(CNC(=O)CSc1ccccn1)C2` (stereo unspecified), the INHIBITION is reported as 33.11%. For `COCCN(C)C(=O)Cn1cccc(OC)c1=O`, the INHIBITION is listed as -14.84%. As to `Cc1ccccc1C(CC(=O)NCC(N)=O)c1ccccc1` (stereo unspecified), the INHIBITION is listed as 57.59%. With `O=C(O)CC1COCCN1CCCc1ccccc1` (stereo unspecified), the INHIBITION amounted to 3.35%.

As for `Cn1cnnc1C1CCCN(C(=O)c2cc(Cl)c3c(c2)OCO3)C1` (stereo unspecified), the INHIBITION worked out at 3.9%. As for `Cc1nc(CN2CCN(C(=O)c3ccc(=O)n(C)c3)CC2)cs1`, the INHIBITION was -3.4%.

For the compound `O=C(c1ccno1)N1CCCC(c2ncncc2-c2ccncc2)C1` (stereo unspecified), the INHIBITION was determined as 6.13%.

Take `CC(C)c1nc(C2CCCN2CC(=O)N2CCc3ccccc32)no1` (stereo unspecified): the INHIBITION came out at 30.91%. Then `CCC(C)Oc1cc(C(=O)Nc2nnc(C(C)C)[nH]2)ccn1` (stereo unspecified), with 38.67%. Consider `Cc1cc(C)n(CC2CN(CC(=O)NCc3ccccn3)CCO2)n1` (stereo unspecified), for which the INHIBITION is listed as -12.05%.
